Measurements: PubChem BioAssay AID1159580 (chemical genetic matrix, 2015)
“And” between values parts separate entries of the source, which are not always exact repeats. Equal entries are not always repeated. The campaign covered roughly 5,500 compounds. About 2,000 (36%) were called active. Another 18% or so got no clear call; they are omitted. Cut-off read from the data, not from the text of the source: active = normalized growth mostly below about 0.91 (no sharp cut-off); inconclusive = no clear call, values can overlap the other calls; inactive = mostly above about 0.92. This is one part of the list.

Test: chemical genetic growth profiling, strain panel (AID 1159580);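 note: tested at 20 µM; growth read once vehicle control cultures reached saturation at 30 °C; 1 = growth at the plate median or of vehicle wells; lower values mean less growth of the strain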
Settings: S. cerevisiae deletion strains, growth OD

Measured: normalized growth

CC(CN1c2ccccc2Sc2ccccc21)N(C)C (configuration not stated)
inactive: locus YAL030W, strain snc1, active compounds read low 0.973 | locus YAL040C, strain CLN3, active compounds read low 0.985 | locus YBL061C, strain skt5, active compounds read low 0.924 | locus YBR009C, strain hhf1, active compounds read low 0.954 | locus YBR021W, strain FUR4, active compounds read low 0.938 | locus YBR023C, strain chs3, active compounds read low 0.927 | locus YBR171W, strain sec66, active compounds read low 0.988 | locus YBR229C, strain ROT2, active compounds read low 0.95 | locus YBR231C, strain swc5, active compounds read low 0.95 | locus YBR279W, strain paf1, active compounds read low 0.966 | locus YCL011C, strain gbp2, active compounds read low 0.981 | locus YCL016C, strain dcc1, active compounds read low 0.975 | locus YCL061C, strain MRC1 (second series), active compounds read low 0.998 | locus YCL069W, strain vba3, active compounds read low 0.938 | locus YCR088W, strain abp1, active compounds read low 0.988 | locus YDL005C, strain med2, active compounds read low 1 | locus YDL035C, strain GPR1, active compounds read low 0.966 | locus YDL040C, strain nat1, active compounds read low 0.982 | locus YDL074C, strain BRE1, active compounds read low 0.906 | locus YDL101C, strain DUN1, active compounds read low 0.944 | locus YDL134C, strain PPH21, active compounds read low 0.979 | locus YDL185W, strain tfp1, active compounds read low 0.978 | locus YDL192W, strain arf1, active compounds read low 0.982 | locus YDR001C, strain nth1, active compounds read low 0.983 | locus YDR069C, strain doa4, active compounds read low 0.946 | locus YDR150W, strain NUM1, active compounds read low 0.99 | locus YDR159W, strain sac3, active compounds read low 0.968 | locus YDR162C, strain NBP2, active compounds read low 0.982 | locus YDR195W, strain ref2 1.14 | locus YDR297W, strain sur2, active compounds read low 0.937 | locus YDR318W, strain mcm21, active compounds read low 0.95 | locus YDR334W, strain swr1, active compounds read low 0.985 | locus YDR335W, strain msn5, active compounds read low 0.94 | locus YDR363W, strain ESC2, active compounds read low 0.993 | locus YDR388W, active compounds read low 0.977 | locus YDR392W, strain spt3, active compounds read low 1.07 | locus YDR502C, strain sam2, active compounds read low 0.948 | locus YEL003W, strain gim4, active compounds read low 0.926 | locus YEL037C, strain rad23, active compounds read low 0.972 | locus YEL061C, strain CIN8 (second series), active compounds read low 0.975 | locus YEL061C, strain CIN8, active compounds read low 0.977 | locus YER002W, strain NOP16, active compounds read low 0.978 | locus YER016W, strain bim1, active compounds read low 0.988 | locus YER110C, active compounds read low 0.971 | locus YER111C, strain swi4, active compounds read low 0.98 | locus YER155C, strain BEM2, active compounds read low 0.987 | locus YER167W, strain BCK2, active compounds read low 0.986 | locus YGL078C, strain dbp3, active compounds read low 0.972 | locus YGL086W, strain mad1, active compounds read low 0.936 | locus YGL167C, strain pmr1, active compounds read low 0.987 | locus YGL173C, strain kem1, active compounds read low 0.926 | locus YGL227W, strain vid30, active compounds read low 0.974 | locus YGL248W, strain PDE1, active compounds read low 0.945 | locus YGL253W, strain hxk2, active compounds read low 0.963 | locus YGR135W, strain pre9, active compounds read low 1 | locus YGR229C, strain SMI1, active compounds read low 0.954 and 0.981 | locus YGR252W, strain gcn5, active compounds read low 0.815 | locus YHR013C, strain ard1, active compounds read low 1.01 | locus YHR027C, strain rpn1, active compounds read low 0.927 | locus YHR030C, strain SLT2, active compounds read low 0.99 and 1.04 | locus YHR079C, strain IRE1 (second series), active compounds read low 0.957 | locus YHR079C, strain IRE1, active compounds read low 1.07 | locus YHR094C, strain hxt1, active compounds read low 0.974 | locus YHR129C, strain ARP1, active compounds read low 0.985 | locus YHR142W, strain chs7, active compounds read low 0.879 | locus YHR200W, strain rpn10, active compounds read low 0.966 | locus YIL066C, strain RNR3, active compounds read low 0.917 | locus YIL073C, strain SPO22, active compounds read low 0.968 | locus YIL125W, strain kgd1, active compounds read low 0.963 | locus YIR030C, strain dcg1, active compounds read low 0.98 | locus YJL092W, strain hpr5, active compounds read low 0.949 | locus YJL095W, strain BCK1 (second series), active compounds read low 0.96 | locus YJL095W, strain BCK1, active compounds read low 0.906 and 1.01 | locus YJL115W, strain asf1, active compounds read low 0.974 | locus YJL129C, strain trk1, active compounds read low 1.02 | locus YJL134W, strain LCB3, active compounds read low 0.984 | locus YJL154C, strain vps35, active compounds read low 0.973 | locus YJL164C, strain tpk1, active compounds read low 0.964 | locus YJL168C, strain set2, active compounds read low 0.983 | locus YJL187C, strain SWE1 (second series), active compounds read low 0.894 | locus YJR043C, strain POL32, active compounds read low 0.968 | locus YJR066W, strain TOR1, active compounds read low 0.972 | locus YJR075W, strain HOC1, active compounds read low 0.981 and 1.01
active: locus YAL021C, strain ccr4, active compounds read low 0.902 | locus YAL026C, strain drs2, active compounds read low 0.721 | locus YDR101C, strain arx1, active compounds read low 0.914 | locus YDR137W, strain rgp1, active compounds read low 1.25 [resistant] | locus YER015W, strain faa2, active compounds read low 0.901 | locus YER155C, strain BEM2 (second series), active compounds read low 0.816 | locus YFR010W, strain ubp6, active compounds read low 0.88 | locus YGL240W, strain doc1, active compounds read low 0.864 | locus YJL166W, strain qcr8, active compounds read low 0.896
